# Data reported in the supplement of paper PMC6555819.
# Legend:
# Assay in all cases: PBM binding z-score (relative to random genomic background probes); higher = stronger binding; sequences stand for … in GC…GCGATTGACAGCGTAGAATGAAGG
# [1] = system: FXR:RXRa (NR concentration 270 nM, RXRa partner concentration 90 nM)
# How it was run: (§1)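 Random background probes are the reference for binding z-scores. These scores derive from regression-normalized fluorescence on custom Agilent 4×180K protein-binding microarrays incubated 1 h with ligand-free nuclear receptor dimers. Binding was detected with antibodies against each partner (one per run).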
# [2] = system: LXRa:RXRa (NR concentration 270 nM, RXRa partner concentration 90 nM)
# How it was run: as §1
# [3] = system: LXRa homodimer (NR concentration 270 nM)
# How it was run: as §1
# [4] = system: LXRb:RXRa (NR concentration 270 nM, RXRa partner concentration 90 nM)
# How it was run: as §1
# [5] = system: LXRb homodimer (NR concentration 270 nM)
# How it was run: as §1
# [6] = system: PPARa:RXRa (NR concentration 270 nM, RXRa partner concentration 90 nM)
# How it was run: as §1
# [7] = system: PPARg:RXRa (NR concentration 180 nM, RXRa partner concentration 90 nM)
# How it was run: as §1
# [8] = system: PPARg:RXRa 270nM:90nM, anti-RXR (NR concentration 270 nM, RXRa partner concentration 90 nM)
# How it was run: as §1
# [9] = system: PPARg:RXRa 30nM:10nM, anti-RXR (NR concentration 30 nM, RXRa partner concentration 10 nM)
# How it was run: as §1
# [10] = system: PPARg:RXRa 90nM:30nM, anti-RXR (NR concentration 90 nM, RXRa partner concentration 30 nM)
# How it was run: as §1
Sequence,PBM binding z-score [1],PBM binding z-score [2],PBM binding z-score [3],PBM binding z-score [4],PBM binding z-score [5],PBM binding z-score [6],PBM binding z-score [7],PBM binding z-score [8],PBM binding z-score [9],PBM binding z-score [10]
TCTGCTAGGTCAACGATGGACAGCTAATCTGCTA,3.08,2.24,-0.31,1.28,-0.137,3.07,2.78,3.12,2.13,2.56
CCTACTGGGCCATTCAGTGGTCATTGATCATATG,-0.271,-0.187,-0.281,-0.498,-0.602,0.355,0.304,0.661,-0.571,0.191
TCTTGTAGATGAAGCAGGTTAAGAAAGCCTGAGT,0.563,-0.122,-0.489,0.276,-0.649,0.511,-0.527,0.925,2.72,1.69
CAAACTAGGTCAGAGAGGTCAAAGTCCGTGCGTA,6.28,6.16,6.8,5.36,1.48,6.07,8.4,7.06,4.96,7.01
CGTCCAAGGTCATAGCAGGTCAGTGAAGACAGAT,7.63,7.02,3.65,5.58,0.842,5.85,5.23,5.24,2.03,4.17
TCTTGTAGATCAAGCAGGTTAAAAAAGCCTGAGT,0.399,0.66,0.0137,0.802,-0.381,1.05,-0.353,1.21,2.5,1.89
TATACAGGGTCAAAGGCCAGAGTACGAATGTCGA,7.35,6.25,2.5,4.96,1.86,6.57,8.48,7.61,5.77,7.93
AGAATGAGGTTATTAAGAGCAGGGAATTGCGGTC,1.73,1.76,0.247,1.32,0.0744,2.77,1.58,1.87,0.503,1.45
ATACCAAGGTGATCGTGAGGTGGTTGATACTAAC,0.375,0.57,0.0365,-0.0432,0.00305,0.168,0.411,0.0619,0.226,0.142
CCTTACGGCTCAAGGTTATAGCACGGGTGGTACG,0.272,0.347,0.117,0.126,-0.259,0.445,0.607,0.552,0.388,0.076
ACAGACAGGTGAGTGAAGGTAACACAGCTGGACG,0.433,0.227,-0.295,-0.073,-0.319,0.307,1.16,0.43,0.00598,0.0299
TCGAGTAGGTTAGGGGCATTCCGAATGGCGTCGA,0.369,0.403,-0.233,0.645,-0.872,1.25,0.541,2.27,1.24,1.64
ATCTCGAGGTAAAAGTTCAGTGAATCCCGAGGAT,1.26,1.85,0.551,1.28,0.304,3.44,5.01,5.51,4.17,5.67
TCTGCTAGGTCAACGATGGTCAGCTAATCTGCTA,3.45,2.96,-0.225,1.44,-0.144,3.19,2.69,3.14,1.76,2.48
TGTTAAAGTTCAAAGGTAACGTAAGTATCCACAC,6.98,6.1,5.38,4.53,2.3,5.47,7.2,6.84,4.03,6.36
TGTCAAAGTTCAAAGGTAACGTAGGTATCCACAC,6.64,6.44,4.15,4.46,1.58,5.79,8.31,7.65,4.86,7.25
TAGCCTAGGTCATTGGGCCCGTATAGTACGCATC,4.15,3.59,0.962,2.9,0.67,3.84,2.27,2.57,0.517,1.74
CCAGACAGGTGAGAGGTAACTCAGTCTGGTACGC,-0.0103,0.206,-0.48,0.237,-0.589,1.97,2.93,4.15,1.95,3.82
TGCATGAGGTTATAAGATCAGGGAACGTTGCAAA,1.67,1.59,-0.113,0.956,0.14,2.37,0.778,1.2,0.448,0.789

Sequence,PBM binding z-score [1],PBM binding z-score [2],PBM binding z-score [3],PBM binding z-score [4],PBM binding z-score [5],PBM binding z-score [6],PBM binding z-score [7],PBM binding z-score [8],PBM binding z-score [9],PBM binding z-score [10]
TTACCAAGGTGAGCTGAGGGCGTTGATCCAACTC,0.29,-0.133,-0.543,-0.27,-1.16,0.372,-0.203,-0.041,-0.278,-0.0993
CCTACTGGGCCAAAAAGGTGATTGATGCCGATAA,-0.195,-0.147,-0.405,-0.234,-0.963,0.761,0.56,0.945,-0.119,0.309
TCAGATAGGTAATACAGGTGAAAGTCGGCATCTA,0.862,1.41,0.032,0.889,0.0501,1.72,0.936,2.37,4.15,3.25
CGTCCAAGGTCAGAGAGGTAAGTGAATGCCGAGT,4.98,3.18,0.174,2.39,-0.0952,3.93,2.19,2.66,0.414,1.42
GATACAGTGTCAGCTAGAGGCCAGAGTATGGAAA,-0.507,-0.554,-0.437,-0.763,-0.98,-0.257,0.158,-0.349,-0.273,-0.224
ATCTCTAGGTAAGACTCAGTCCAGTGAAGAACGC,0.392,0.554,-0.00583,-0.0175,0.668,-0.0468,0.17,0.258,0.405,0.142
GCTGCTAGGTCAACTGATGGTCGGCTAAAGCTCG,3.88,3.08,0.00529,1.89,-0.133,3.7,2.39,3.16,0.547,1.99
CGTCCAAGGTCAAAGGGCAGTGAAGAGATGACGG,7.23,5.66,1,4.32,0.742,6.15,7.62,7.16,5.08,7.03
TATACAGGGTCAAAGGCCAGATTACGAATGTCGA,7.37,6.22,2.78,4.95,2.24,6.15,8,7.46,5.15,7.09
TCTTGTAGACCAGCAGGTTAAGAAAGCTGGCCAA,0.124,0.0452,-0.542,0.0973,-0.717,0.558,-0.5,1.27,2.61,1.96
TAGCCTAGGTCATGCAGGGGCCAGTATAGAAAGC,3.95,3.15,-0.0993,2.24,-0.427,3.56,2.28,2.44,0.917,1.5
CCTATTAGTTGACCATAAGGGCTACCGAAGCTCG,0.118,0.0436,0.338,0.131,0.649,-0.0868,0.355,0.0189,0.219,0.0475
AGTTAAAGTTCATCTAGGTAACGTAAGATATGCT,6.36,6.33,5.76,3.75,2.33,4.67,4.77,4.99,2,4.03
CGAACGAGGGCACGAGTTGATAGCAAATGCCGAT,0.992,0.567,-0.547,0.453,-0.624,2.28,2.4,1.99,0.448,1.44
ACTATTAGTTGAGACGAGGGCAACCGATAGGTTG,0.538,0.128,0.022,0.22,0.0471,0.636,0.774,0.555,0.376,0.316
TAGCCTAGGTCATTGGGCCAGTAGAGTACGCATC,3.86,3.33,0.509,2.17,-0.0447,3.92,3.68,3.97,0.744,2.76
TCTGCTAGGTCTGTTGGTCAGCTAACGAGCTGCC,-0.418,-0.439,-1.21,-0.715,0.485,-0.204,-1.23,0.384,0.834,0.687
TCTAGTTGGTCACGGAGGTAACACACGACGGGTA,0.499,0.13,-0.316,0.404,0.515,1.02,1.34,1.92,3.23,2.25
TCTTGTAGATCAAAGTTTAAGAAAGCCGAAGCCT,0.983,1.1,0.0318,0.659,0.169,2.46,4.04,5.01,5.17,5.73
